Inconclusive results are not listed. Active and inactive are the calls of the source. The calls were made as follows: active = hit-call score of the fitted dose curve at least 0.9, where 1 is the maximum; inconclusive = response in the unintended direction; inactive = score below 0.9.
Test: ACEA_ER_80hr: ACEA Biosciences xCELLigence Real-Time Cell Analysis on Estrogen Receptor Agonism for Proliferation (AID 2282667)
Details: T47D proliferation, impedance (xCELLigence), 80 h
How it was run: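 T-47D cells monitored by electrical impedance (xCELLigence) with compound present throughout; 80 h timepoint, positive-direction fitting versus DMSO. Eight-point 1:4 dilutions from 100 uM final, duplicate plates.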

Row | Compound | outcome | AC50
1 | CCCCCCOc1ccc(O)cc1 | inactive | –
2 | N#CCCNCCC#N | – | 0.274 µM (active)
3 | NC(N)=NC(N)=NCCc1ccccc1 | inactive | –
4 | CC(=O)Oc1c(C)c(C)c2c(c1C)CC[C@@](C)(CCC[C@H](C)CCC[C@H](C)CCCC(C)C)O2 | inactive | –
5 | CCCCCCCC1CCCC1=O (configuration not stated) | inactive | –
6 | CC(C)Cc1ccc(C(C)C(=O)O)cc1 (configuration not stated) | inactive | –
7 | O=C(O)c1cc2ccccc2cc1O | inactive | –
8 | CCC(C)(C)C1CCC(=O)CC1 | inactive | –
9 | CCC(CC)CO | inactive | –
10 | CCCCOC(=O)C(C)OC(=O)CCC (configuration not stated) | inactive | –
11 | C=C(C)C(=O)OCCN(C)C | inactive | –
12 | CCCCCCCCCCO[C@@H]1O[C@H](CO)[C@@H](O)[C@H](O)[C@H]1O | inactive | –
13 | CCO[Si](CC)(OCC)OCC | inactive | –
14 | O=C(O)c1cccc(Cl)n1 | inactive | –
15 | CC(=O)c1cccnc1 | inactive | –
16 | COc1ccccc1O | inactive | –
17 | O=C(O)c1ccccc1O | inactive | –
18 | NCCCOCCOCCOCCCN | – | 10.2 µM (active)
19 | CCC(C)(C)c1cc(O)c(C(C)(C)CC)cc1O | inactive | –

Row | Compound | outcome | AC50
20 | NCCN1CCNCC1 | – | 10.8 µM (active)
21 | CC1=CCC(=C(C)C)CC1 | inactive | –
22 | CCOC(=O)C=Cc1ccccc1 | inactive | –
23 | CCCCCCCCCO | inactive | –
24 | CC(C)COC(=O)c1ccccc1O | inactive | –
25 | CCCCCCC(C)O (configuration not stated) | inactive | –
26 | CN(C)C | inactive | –
27 | OCC(F)(OC(F)(F)C(F)(OC(F)(F)C(F)(F)C(F)(F)F)C(F)(F)F)C(F)(F)F (configuration not stated) | inactive | –
28 | CC(C)N1C(=O)c2ccccc2C1=O | inactive | –
29 | CC(C)(C)c1cccc(O)c1 | inactive | –
30 | O=C1CCC(=O)N1 | inactive | –
31 | C=C(C)C(=O)OCCC(C)OC(=O)C(=C)C (configuration not stated) | inactive | –
32 | CCOC(=O)COC(=O)c1ccccc1C(=O)OCC | inactive | –
33 | CCC(=O)OC/C=C(\C)CCC=C(C)C | – | 0.0916 µM (active)
34 | O=Cc1ccccc1O | – | 10.7 µM (active)
35 | O=S(=O)(O)c1cc(S(=O)(=O)O)c2c(N=Nc3ccccc3)c(O)ccc2c1 | inactive | –
36 | NNC(=O)OCc1ccccc1 | inactive | –
37 | CCOc1ccc(NC(C)=O)cc1 | inactive | –

Reference: PubChem BioAssay (EPA / NIEHS)
